According to PubChem BioAssay AID485297 (National Center for Advancing Translational Sciences (NCATS), 2010):
Screen size: about 320,000 compounds; about 9,100 (2.8%) were called active. A call without a number means that no potency is given here. Inconclusive results (about 3%) are left out. Calls come from the whole dose curve; as a rule, active = well fitted activation curve with a large enough effect; inconclusive = small, poorly fitted or top-dose-only effect; inactive = no such curve, though single readings can be large or run the other way. The full list was thinned out, with actives kept by preference.

Test: qHTS Assay for Rab9 Promoter Activators; note: nearly all actives have a fitted effect of over 60% in size
Conditions: Huh7 Rab9 promoter-luciferase reporter, luminescence, 24 h; series mostly up to 9.22 µM
In short: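 Measured in stably transfected Huh7 cells bearing a Rab9 promoter–luciferase construct: 24 h compound treatment at 37 °C, followed by luminescence detection.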
Potency is the fitted concentration of half-maximal effect.

Row | Structure (SMILES) | Potency | activation, negative = inhibition
1 | Clc1ccc(Cc2nnc(-c3cccs3)o2)cc1 | inactive | 
2 | COC(=O)c1ccc(COC(=O)CNC(=O)c2cccc(OC)c2)o1 | inactive | 
3 | COc1ccc(C2Nc3ccccc3C(=O)N2c2ccc(F)cc2)cc1Cn1nnc2ccccc21 (configuration not stated) | inactive | 
4 | CCC(C)N(C(=O)CSc1ncnc2c1cnn2-c1ccccc1)C1CCS(=O)(=O)C1 (configuration not stated) | inactive | 
5 | O=C(Nc1ccc(Cl)cn1)c1ccc2c(c1)OCCO2 | 0.562 µM (active) | 
6 | COc1ccc(N(CC(=O)NCCSCc2cccc(Cl)c2)S(C)(=O)=O)cc1 | inactive | 
7 | Cc1ccc(C)c(NC(=O)c2ccc3nccnc3c2)c1 | inactive | 
8 | CC(=O)c1ccc(NC(=O)CSC(=S)N2CCCC2)cc1 | inactive | 
9 | Cc1ccc(NC(=O)COC(=O)C2C3CC4OC(=O)C2C4C3)cc1Cl (configuration not stated) | inactive | 
10 | O=C(NCCSc1ncc(-c2ccccc2)[nH]1)c1ccco1 | inactive | 
11 | CCC(=O)c1ccc(OCC(=O)Nc2ccc(N3CCCCC3)cc2)cc1 | inactive | 
12 | O=C(Nc1ccon1)c1sc2ccccc2c1Cl | 3.16 µM (active) | 
13 | Cc1cc(C)cc(NC(=O)C(c2ccccc2)N2CCN(CC(=O)N3CCCC3)CC2)c1 (configuration not stated) | inactive | 
14 | CC(=O)Nc1cccc(C(=O)OCC(=O)NCc2cc(C)c(O)c(C)c2)c1 | inactive | 
15 | CC(C)Cc1nnc(NC(=O)CCNC(=O)c2ccccc2Cl)s1 | inactive | 
16 | CC(NC(=O)c1ccco1)C(=O)Nc1nc(-c2ccccn2)cs1 (configuration not stated) | inactive | 
17 | CCOC(=O)N1CCC(NC(=O)CCc2ccccc2)CC1 | inactive | 
18 | Cc1ccc(S(=O)(=O)N(C)C)cc1NC(=O)CN1c2cccc3cccc(c23)S1(=O)=O | inactive | 
19 | O=C(N/N=C/c1c[nH]c2ccccc12)c1cc2ccccc2o1 | inactive | 
20 | COc1ccccc1N1CCN(C(=O)C(=O)N/N=C/c2ccccc2F)CC1 | inactive | 
21 | CCC(=O)N1CCCc2ccccc21 | inactive | 
22 | COC(=O)c1ccc(NCC(=O)c2ccccc2)cc1 | 1.78 µM (active) | 

Row | Structure (SMILES) | Potency | activation, negative = inhibition
23 | O=C(Nc1cccnc1Cl)c1cc(-c2cccc(Cl)c2)on1 | inactive | 
24 | COc1ccc(C(=O)NC(=S)Nc2ccc(Cl)cn2)cc1OC | inactive | 
25 | C=CCn1c(Oc2ccc(C(=O)OC)cc2)nc2c1c(=O)n(C)c(=O)n2C | inactive | 
26 | COc1ccc2c(c1)[C@H]1[C@H](CO2)[C@H](c2ccccc2)[C@]2(C)C(=O)Nc3cc(F)c(F)cc3C(=O)N12 | inactive | 
27 | CC(OC(=O)/C=C/c1ccccc1)C(=O)Nc1ccc(C(N)=O)cc1 (configuration not stated) | inactive | 
28 | O=C(Nc1ccc(Cl)cc1)/C(=C1\CCCN1)[N+](=O)[O-] | 2.82 µM (active) | 
29 | Cc1cc2nc(SCCN3CCOCC3)[nH]c2cc1C | 3.55 µM (active) | 
30 | Cc1ccc2sc(NNC(=O)c3ccc4c(c3)OCCO4)nc2c1C | inactive | 
31 | Cc1nn(C)c(Cl)c1CN1CCC(n2nccc2NC(=O)C2CCCC2)CC1 | inactive | 
32 | CCOc1ccc(NC(=O)Nc2cc(C)on2)cc1 | 1.12 µM (active) | 
33 | CCCCCc1c(C)nc(N2CCN(Cc3ccc4c(c3)OCO4)CC2)[nH]c1=O | inactive | 
34 | CC(C)(C)OC(=O)N[C@H](C(=O)OC(C)(C)C)c1ccc(Br)cc1 | inactive | 
35 | O=C(Nc1cc(C(F)(F)F)ccc1Cl)c1cc2nc3c(c(C(F)(F)F)n2n1)CCCC3 | 1.78 µM (active) | 
36 | COc1ccc(C(=O)CSc2nnc(NC(=O)C3CC(=O)N(c4cccc(OC)c4)C3)s2)cc1 (configuration not stated) | inactive | 
37 | O=C(/C=C/c1ccc2c(c1)OCO2)NCc1ccc(F)cc1 | inactive | 
38 | CCC(C)C(N=C1NS(=O)(=O)c2ccccc21)C(=O)N1CCC(C)CC1 (configuration not stated) | inactive | 
39 | COC(=O)c1ccc(C)c(NC(=O)C2CC(=O)N(C3CCCC(C)C3C)C2)c1 (configuration not stated) | inactive | 
40 | O=C(C(=O)N1CCc2ccccc2C1)N1CCc2ccccc2C1 | inactive | 
41 | CC(Oc1ccc(Br)cc1)C(=O)NC1CCCCCC1 (configuration not stated) | inactive | 
42 | COC(=O)c1ccc(/C=N/NC(=O)C(=O)N2CCCCCC2)cc1 | inactive | 
43 | CC(C)CN(C(=O)CSc1nncn1C)C1CCS(=O)(=O)C1 (configuration not stated) | inactive | 
44 | COc1cccc(-c2nnc(N(C)C(=O)c3ccno3)s2)c1 | inactive | 

Row | Structure (SMILES) | Potency | activation, negative = inhibition
45 | O=C(CNC(=O)c1ccc2ccccc2c1)Nc1ncccc1O | inactive | 
46 | Cc1cc(F)ccc1S(=O)(=O)Nc1ccc(C(=O)N(C)Cc2ccco2)cc1 | inactive | 
47 | Cc1cc(C)cc(NC(=O)C(OC(=O)c2ccc(O)cc2)c2ccccc2)c1 (configuration not stated) | inactive | 
48 | O=C(CN1CCCCC1)NC(=O)Nc1ccccc1F | inactive | 
49 | CCOc1ccc(OCC(=O)OC(C)C(=O)NC2CCCCC2C)cc1 (configuration not stated) | inactive | 
50 | Cc1ccc2cc(/C=N/NC(=O)[C@@H]3CCCN3)c(Cl)nc2c1 | inactive | 
51 | CC(=O)c1sc(NC(=O)C2=NN(c3ccccc3)C(=O)CC2)nc1C | inactive | 
52 | CCN(CC)c1ccc(NC(=O)c2ccc(Cl)nc2)cc1 | inactive | 
53 | COc1cc(OC)cc(C(=O)Nc2nnc(SCC(=O)NCC3CCCO3)s2)c1 (configuration not stated) | inactive | 
54 | Cc1ccccc1-c1cc(C(=O)NCc2cccs2)n(CC2CC(c3cccnc3)=NO2)n1 (configuration not stated) | inactive | 
55 | COc1ccc2oc(=O)c(C(=O)N3CCCC3)cc2c1 | inactive | 
56 | Cc1[nH]c2ccccc2c1SCC(=O)Nc1nccs1 | 4.47 µM (active) | 
57 | O=C(Nc1ccncc1)c1ccc([N+](=O)[O-])cc1Cl |  | 1.06% [at 1.84 µM] (inactive)
58 | COC(=O)c1c(NC(C)=O)sc(C(=O)Nc2ccccc2OC)c1C | inactive | 
59 | Cc1ccccc1Nc1nc(N)nc(CSc2ccccc2)n1 | 1.41 µM (active) | 
60 | COc1ccc(/C=N/NC(=O)c2ccc3c(c2)OCCO3)c(OC)c1 | inactive | 
61 | COc1ccc(OC)c(-c2csc(NC(=O)COC(=O)C3CC3)n2)c1 | inactive | 
62 | O=C(Nc1cccc(NC(=O)c2ccco2)c1)c1cnccn1 | inactive | 
63 | Cc1ccc(C(=O)NNC(=O)c2ccc3c(c2)OCCO3)cc1 | 3.98 µM (active) | 
64 | COc1ccc(CCNC(=O)CCc2ccccc2O)cc1OC | inactive | 
65 | CC(=O)Nc1ccc(/C=C/C(=O)c2ccccc2)cc1 | 3.98 µM (active) | 
66 | COc1ccc(NS(=O)(=O)c2cccc(C(=O)NCCc3ccc(S(N)(=O)=O)cc3)c2)cc1 | inactive | 

Row | Structure (SMILES) | Potency | activation, negative = inhibition
67 | Cc1nc2ccc(NC(=O)C(F)(F)F)cc2o1 | inactive | 
68 | C=CCNc1cnn(-c2ccc(C)cc2)c(=O)c1Cl | 3.55 µM (active) | 
69 | O=C(NCc1cccnc1)c1nc(-c2cccs2)no1 | inactive | 
70 | CCCCc1ccc(NC(=O)CN2C(=O)NC(Cc3ccccc3)C2=O)cc1 (configuration not stated) | inactive | 
71 | Cc1c(NC(=O)CSc2nnc(-c3cccnc3)n2N)c(=O)n(-c2ccccc2)n1C | inactive | 
72 | CN(C)CCCN(C(=O)c1ccc(S(=O)(=O)N2CCCCCC2)cc1)c1nc2ccc(Br)cc2s1 | inactive | 
73 | CCCn1c(=O)c(C(=O)Nc2cc(C)ccn2)c(O)c2ccccc21 | inactive | 
74 | O=C1C=C(c2ccnc3cc(Cl)ccc23)C[C@@H](c2ccc3c(c2)OCO3)C1 | inactive | 
75 | COc1ccc(NC(=O)CC2SC(N3CCCCC3)=NC2=O)cc1OC (configuration not stated) | inactive | 
76 | CCCOc1ccc(C(=O)NCCc2ccccc2)cc1 | 0.447 µM (active) | 
77 | COc1ccc(-c2nc3ccccc3c(=O)n2CCc2ccc(O)cc2)cc1 | inactive | 
78 | c1ccc2sc(NN=C3CCCC3)nc2c1 | 0.631 µM (active) | 
79 | COc1ccccc1CNC(=O)COC(=O)CNS(=O)(=O)c1ccc(NC(C)=O)cc1 | inactive | 
80 | O=C1CC[C@H](O)CCN1[C@H](CSc1ccc(Br)cc1)Cc1ccccc1 | inactive | 
81 | COc1cccc(NC(=O)CN(C)C(=O)CSC(=S)N2CCCC2)c1 | inactive | 
82 | Cc1ccc(CN2CC(C(=O)NNC(=O)Cn3ccc(C(F)(F)F)n3)CC2=O)cc1 (configuration not stated) | inactive | 
83 | CCCC(=O)N1c2ccc(-c3csc(N)n3)cc2CC1C (configuration not stated) | 2.82 µM (active) | 
84 | COc1ccc(-c2csc(Cc3nc(O)cs3)n2)cc1 | 1 µM (active) | 
85 | Cc1cc(-c2n[nH]c(=S)n2/N=C/C(Br)=C/c2ccccc2)n[nH]1 | inactive | 
86 | Cc1noc(C)c1/C=N/Nc1ccc2ccccc2n1 | 0.708 µM (active) | 
87 | CCC(=O)c1cc(F)ccc1OCC(=O)Nc1ccc2c(c1)OCCO2 | inactive | 
88 | CC(=O)c1c(C)[nH]c(C(=O)Nc2cc(S(=O)(=O)N(C)C)ccc2C)c1C | inactive | 

Row | Structure (SMILES) | Potency | activation, negative = inhibition
89 | CCOC(=O)Cc1csc(SCC(=O)Nc2ccc(C)cc2F)n1 | inactive | 
90 | CC(C)Nc1ccc(-n2nc3ccccc3[n+]2[O-])cc1 | 0.501 µM (active) | 
91 | O=C(Nc1ccccc1N1CCN(c2ccccc2)CC1)c1cccc(F)c1 | inactive | 
92 | O=C(CN1CCN(c2ccccc2F)CC1)c1ccc2c(c1)OCO2 | inactive | 
93 | COc1ccc(CNC(=O)c2cc(=O)c3c(C)cc(C)cc3o2)cc1 | inactive | 
94 | O=C(NCCc1ccccn1)c1nc(Cn2cc([N+](=O)[O-])cn2)no1 | inactive | 
95 | Cc1c(NC(=O)Nc2ccccc2)cccc1[N+](=O)[O-] | inactive | 
96 | CC(OC(=O)c1cc2ccccc2o1)C(=O)Nc1ccc(N2CCOCC2)cc1 (configuration not stated) | inactive | 
97 | Cc1ccnc(NC(=O)c2ccco2)n1 | inactive | 
98 | COc1ccc(/C=C2\SC(=O)N(CCC(=O)NC3CCS(=O)(=O)C3)C2=O)cc1 (configuration not stated) | 2.51 µM (active) | 
99 | O=C(O)c1cccc(N=NN2CCCCCC2)c1 | 0.282 µM (active) | 
100 | O=C(CCC(=O)c1ccccc1)NCc1cccc(C(F)(F)F)c1 | inactive | 
101 | Cc1ccc(-n2nc3cc(C)c(NC(=O)c4cccnc4)cc3n2)cc1 | 3.55 µM (active) | 
102 | Cc1ccc(-c2csc(NC3OC(=O)c4ccccc43)n2)cc1 (configuration not stated) | inactive | 
103 | CCc1ccc(-c2nn(-c3ccccc3C)cc2C(=O)N2CCN(C3CCS(=O)(=O)C3)CC2)cc1 (configuration not stated) | inactive | 
104 | CN(C)c1cc2c(Nc3ccc4c(cnn4Cc4ccccc4)c3)ncnc2cn1 | inactive | 
105 | O=C(O)/C=C/c1ccc2c(c1)OCCO2 | inactive | 
106 | O=C(Nc1ccc(Cl)cc1)Nc1nnc(/C=C/c2ccccc2)s1 | inactive | 
107 | CC(OC(=O)/C=C/c1ccccc1)C(=O)NC1CCCCC1C (configuration not stated) | inactive | 
